The source made the active and inactive calls. Rule for the calls: active = hit-call score of the fitted dose curve at least 0.9, where 1 is the maximum; inactive = score below 0.9.
Experiments:
Conditions in all cases: mRNA level, 48 h; actives raise or lower the signal
[1] = read-out: Insulin-like growth factor-binding protein 1 (IGFBP1), IGFBP1 (gene 3484); assay: LTEA_HepaRG_IGFBP1: Life Technologies and Expression Analysis (LTEA) Assay for Insulin-like growth factor-binding protein 1 (IGFBP1) using HepaRG (AID 2283508)
Procedure, shortened: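 HepaRG cells, plated 48 h then switched to serum-free induction medium, exposed in duplicate for 48 h to 8-point half-log series from 100 uM in 0.5% DMSO. mRNA measured by qRT-PCR, normalized to ACTB/GAPDH/POLR2A; bidirectional fit versus DMSO.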

[2] = read-out: Interleukin 6 (IL6), IL6 (gene 3569); assay: LTEA_HepaRG_IL6: Life Technologies and Expression Analysis (LTEA) Assay for Interleukin 6 (IL6) using HepaRG (AID 2283509)
Procedure, shortened: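 HepaRG cells exposed in duplicate for 48 h to eight half-log concentrations, top 100 uM, in 0.5% DMSO serum-free induction medium. mRNA measured by qRT-PCR, normalized to ACTB, GAPDH and POLR2A. Bidirectional fit versus DMSO.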

[3] = read-out: Interleukin 6 Receptor (IL6R), IL6R (gene 3570); assay: LTEA_HepaRG_IL6R: Life Technologies and Expression Analysis (LTEA) Assay for Interleukin 6 Receptor (IL6R) using HepaRG (AID 2283510)
Procedure, shortened: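 Readout is IL6R transcript level by TaqMan qRT-PCR, normalized to three housekeeping genes and fitted bidirectionally against 0.5% DMSO controls. Human HepaRG cells received chemicals for 48 h in serum-free induction medium, highest concentration 100 uM.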

[4] = read-out: Potassium channel subfamily K member 1 (KCNK1), KCNK1 (gene 3775); assay: LTEA_HepaRG_KCNK1: Life Technologies and Expression Analysis (LTEA) Assay for Potassium channel subfamily K member 1 (KCNK1) using HepaRG (AID 2283511)
Procedure, shortened: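 Differentiated HepaRG cells, 48 h exposure in serum-free induction medium with 0.5% DMSO; 8 concentrations, half-log from 100 uM, duplicate. KCNK1 mRNA by qRT-PCR, normalized to ACTB, GAPDH, POLR2A; bidirectional fit vs DMSO.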

[5] = read-out: Keratin 19 (KRT19), KRT19 (gene 3880); assay: LTEA_HepaRG_KRT19: Life Technologies and Expression Analysis (LTEA) Assay for Keratin 19 (KRT19) using HepaRG (AID 2283512)
Procedure, shortened: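 Differentiated HepaRG cells in serum-free induction medium, exposed 48 h in duplicate to 8 half-log concentrations up to 100 uM in 0.5% DMSO. KRT19 mRNA by qRT-PCR, normalized to ACTB, GAPDH, POLR2A; bidirectional fit vs DMSO.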

[6] = read-out: JUN Transcription Factor, JUN (gene 3725); assay: LTEA_HepaRG_JUN: Life Technologies and Expression Analysis (LTEA) Assay for JUN Transcription Factor using HepaRG (AID 2283513)
Procedure, shortened: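 Cells plated 48 h, medium switched to serum-free induction medium, then dosed 48 h (100 uM top, half-log dilutions, 0.5% DMSO). RNA isolated; JUN measured by qRT-PCR against three housekeeping genes; gain or loss fitted relative to DMSO.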

[7] = read-out: Lipase C (LIPC), LIPC (gene 3990); assay: LTEA_HepaRG_LIPC: Life Technologies and Expression Analysis (LTEA) Assay for Lipase C (LIPC) using HepaRG (AID 2283514)
Procedure, shortened: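 HepaRG cells, 48 h after plating, treated in duplicate for 48 h in serum-free induction medium over 8 half-log concentrations from 100 uM, 0.5% DMSO. LIPC mRNA by TaqMan qRT-PCR normalized to ACTB/GAPDH/POLR2A; bidirectional fit versus DMSO.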

[8] = read-out: Lipoprotein lipase (LPL), LPL (gene 4023); assay: LTEA_HepaRG_LPL: Life Technologies and Expression Analysis (LTEA) Assay for Lipoprotein lipase (LPL) using HepaRG (AID 2283515)
Procedure, shortened: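 Differentiated HepaRG cells, plated 48 h, then exposed 48 h in serum-free induction medium to 8 concentrations (top 100 uM, half-log steps) in 0.5% DMSO, duplicate. LPL mRNA measured by qRT-PCR, normalized to ACTB, GAPDH and POLR2A.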

[9] = read-out: MicroRNA 122 (MIR122), gene 406906; assay: LTEA_HepaRG_MIR122: Life Technologies and Expression Analysis (LTEA) Assay for MicroRNA 122 (MIR122) using HepaRG (AID 2283516); note: the transcript read is the microRNA miR-122
Procedure, shortened: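 HepaRG plated 48 h, switched to serum-free induction medium, then treated in duplicate for 48 h (100 uM top, half-log steps, 0.5% DMSO vehicle). RNA isolated, qRT-PCR performed, concentration-response fitted both directions relative to DMSO.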

[10] = read-out: matrix metalloproteinase-10 (MMP10), MMP10 (gene 4319); assay: LTEA_HepaRG_MMP10: Life Technologies and Expression Analysis (LTEA) Assay for matrix metalloproteinase-10 (MMP10) using HepaRG (AID 2283517)
Procedure, shortened: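 Differentiated HepaRG cells in serum-free induction medium exposed 48 h in duplicate to 8-point half-log series up to 100 uM in 0.5% DMSO. mRNA quantified by qRT-PCR, normalised to ACTB, GAPDH, POLR2A; bidirectional fit versus DMSO.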

[11] = read-out: MYC, MYC (gene 4609); assay: LTEA_HepaRG_MYC: Life Technologies and Expression Analysis (LTEA) Assay for MYC using HepaRG (AID 2283518)
Procedure, shortened: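 Differentiated HepaRG cells exposed 48 h in serum-free induction medium to 8 concentrations (top 100 uM, half-log steps; 0.5% DMSO), duplicate. MYC mRNA measured by Fluidigm qRT-PCR, normalized to ACTB, GAPDH, POLR2A; bidirectional fit versus DMSO.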

[12] = read-out: matrix metalloproteinase-3 (MMP3), MMP3 (gene 4314); assay: LTEA_HepaRG_MMP3: Life Technologies and Expression Analysis (LTEA) Assay for matrix metalloproteinase-3 (MMP3) using HepaRG (AID 2283519)
Procedure, shortened: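 HepaRG cells (~100,000/well) in serum-free induction medium were dosed in duplicate for 48 h with an 8-point half-log series from 100 uM, 0.5% DMSO. MMP3 mRNA was quantified by Fluidigm TaqMan qRT-PCR, normalized to three housekeeping genes.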

[13] = read-out: Paternally Expressed 10 (PEG10), PEG10 (gene 23089); assay: LTEA_HepaRG_PEG10: Life Technologies and Expression Analysis (LTEA) Assay for Paternally Expressed 10 (PEG10) using HepaRG (AID 2283520)
Procedure, shortened: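 HepaRG, 48 h post-plating → serum-free induction medium → 48 h chemical exposure (duplicate, 8-pt, max 100 uM, half-log, 0.5% DMSO) → lysis in RLT → TaqMan qRT-PCR for PEG10, ACTB/GAPDH/POLR2A normalisation.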

[14] = read-out: Nuclear factor NF-kappa-B p105 subunit (Homo sapiens) (UniProt P19838); assay: LTEA_HepaRG_NFKB1: Life Technologies and Expression Analysis (LTEA) Assay for Nuclear Factor Kappa B Subunit 1 (NFKB1) using HepaRG (AID 2283521);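 note: TaqMan qRT-PCR transcript normalised to ACTB GAPDH and POLR2A housekeeping genes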
Procedure, shortened: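 Differentiated human HepaRG cells were exposed for 48 h in serum-free induction medium to eight concentrations (top 100 uM, half-log steps, 0.5% DMSO), in duplicate. NFKB1 mRNA was measured by TaqMan qRT-PCR, normalized to ACTB/GAPDH/POLR2A, and fitted bidirectionally against DMSO.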

[15] = read-out: Protein phosphatase 2A (PPP2R4), PTPA (gene 5524); assay: LTEA_HepaRG_PPP2R4: Life Technologies and Expression Analysis (LTEA) Assay for Protein phosphatase 2A (PPP2R4) using HepaRG (AID 2283522)
Procedure, shortened: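 Readout is PPP2R4 transcript level by microfluidic qRT-PCR after 48 h chemical treatment of human HepaRG liver cells. Concentrations spanned 100 uM downward in half-log steps; gain or loss of signal was fitted relative to DMSO.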

[16] = read-out: Phosphatase and tensin (PTEN), PTEN (gene 5728); assay: LTEA_HepaRG_PTEN: Life Technologies and Expression Analysis (LTEA) Assay for Phosphatase and tensin (PTEN) using HepaRG (AID 2283523)
Procedure, shortened: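 HepaRG cells, 48 h after plating, exposed in duplicate for 48 h in serum-free induction medium to 8 half-log concentrations up to 100 uM (0.5% DMSO). PTEN mRNA by qRT-PCR, normalized to ACTB, GAPDH, POLR2A; bidirectional fit versus DMSO.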

[17] = read-out: solute carrier (SLC22A1), SLC22A1 (gene 6580); assay: LTEA_HepaRG_SLC22A1: Life Technologies and Expression Analysis (LTEA) Assay for solute carrier (SLC22A1) using HepaRG (AID 2283524)
Procedure, shortened: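 Differentiated human HepaRG cells in serum-free induction medium, exposed 48 h in duplicate to 8-point half-log series from 100 µM top in 0.5% DMSO. SLC22A1 mRNA by TaqMan qRT-PCR normalized to ACTB, GAPDH, POLR2A; bidirectional fit versus DMSO.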

[18] = read-out: Pyruvate Dehydrogenase Kinase 4 (PDK4), PDK4 (gene 5166); assay: LTEA_HepaRG_PDK4: Life Technologies and Expression Analysis (LTEA) Assay for Pyruvate Dehydrogenase Kinase 4 (PDK4) using HepaRG (AID 2283525)
Procedure, shortened: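 HepaRG cells plated 48 h, then switched to serum-free induction medium and exposed in duplicate for 48 h to 8 half-log concentrations from 100 uM in 0.5% DMSO. PDK4 mRNA measured by qRT-PCR, normalized to ACTB, GAPDH and POLR2A; bidirectional fit versus DMSO.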

[19] = read-out: NAD(P)H dehydrogenase [quinone] 1 (NQO1), NQO1 (gene 1728); assay: LTEA_HepaRG_NQO1: Life Technologies and Expression Analysis (LTEA) Assay for NAD(P)H dehydrogenase [quinone] 1 (NQO1) using HepaRG (AID 2283526)
Procedure, shortened: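 HepaRG, 48 h post-plating → serum-free induction medium → test chemical 48 h (duplicate, 100 uM top, half-log x8, 0.5% DMSO) → RNA isolation → qRT-PCR, ACTB/GAPDH/POLR2A normalization; bidirectional curve fit vs DMSO baseline.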

[20] = read-out: Nuclear factor erythroid 2-related factor 2 (Homo sapiens) (UniProt Q16236); assay: LTEA_HepaRG_NFE2L2: Life Technologies and Expression Analysis (LTEA) Assay for Nuclear factor erythroid 2-related factor 2 (NFE2L2) Transcription Factor using HepaRG (AID 2283527);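 note: TaqMan qRT-PCR transcript level normalised to ACTB GAPDH and POLR2A housekeeping genes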
Procedure, shortened: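 Differentiated human HepaRG cells, serum-free induction medium, exposed 48 h in duplicate to eight half-log concentrations up to 100 uM in 0.5% DMSO. NFE2L2 mRNA by Fluidigm TaqMan qRT-PCR, normalised to ACTB, GAPDH, POLR2A; bidirectional change versus DMSO.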

Measured: AC50

Nuclear factor NF-kappa-B p105 subunit (Homo sapiens), sequence (P19838 whole entry, looked up): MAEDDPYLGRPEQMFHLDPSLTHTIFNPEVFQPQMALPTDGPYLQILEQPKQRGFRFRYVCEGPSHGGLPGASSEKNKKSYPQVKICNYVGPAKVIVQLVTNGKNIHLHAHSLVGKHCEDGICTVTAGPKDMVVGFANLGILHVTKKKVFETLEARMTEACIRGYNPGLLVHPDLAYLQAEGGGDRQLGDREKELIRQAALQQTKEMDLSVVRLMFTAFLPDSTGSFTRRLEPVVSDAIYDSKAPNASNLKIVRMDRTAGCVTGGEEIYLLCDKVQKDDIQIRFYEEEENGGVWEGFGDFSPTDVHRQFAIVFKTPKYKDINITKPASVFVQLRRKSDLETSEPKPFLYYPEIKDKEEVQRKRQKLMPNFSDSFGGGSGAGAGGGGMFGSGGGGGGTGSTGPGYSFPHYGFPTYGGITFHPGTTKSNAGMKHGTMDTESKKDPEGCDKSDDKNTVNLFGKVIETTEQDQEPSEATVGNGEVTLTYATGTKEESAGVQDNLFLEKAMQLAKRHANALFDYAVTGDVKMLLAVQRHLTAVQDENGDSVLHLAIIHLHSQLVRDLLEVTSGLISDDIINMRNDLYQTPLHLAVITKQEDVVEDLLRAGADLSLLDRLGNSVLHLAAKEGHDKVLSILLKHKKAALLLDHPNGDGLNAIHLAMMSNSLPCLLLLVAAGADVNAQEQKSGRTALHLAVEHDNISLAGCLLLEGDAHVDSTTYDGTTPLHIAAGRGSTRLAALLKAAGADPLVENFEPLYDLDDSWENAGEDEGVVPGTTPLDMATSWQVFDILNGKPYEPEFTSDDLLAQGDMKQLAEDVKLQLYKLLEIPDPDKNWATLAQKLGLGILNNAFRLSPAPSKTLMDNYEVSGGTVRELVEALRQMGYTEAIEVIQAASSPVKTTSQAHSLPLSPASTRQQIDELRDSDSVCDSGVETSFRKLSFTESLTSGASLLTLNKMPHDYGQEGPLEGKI
Nuclear factor erythroid 2-related factor 2 (Homo sapiens), sequence (Q16236 whole entry, looked up): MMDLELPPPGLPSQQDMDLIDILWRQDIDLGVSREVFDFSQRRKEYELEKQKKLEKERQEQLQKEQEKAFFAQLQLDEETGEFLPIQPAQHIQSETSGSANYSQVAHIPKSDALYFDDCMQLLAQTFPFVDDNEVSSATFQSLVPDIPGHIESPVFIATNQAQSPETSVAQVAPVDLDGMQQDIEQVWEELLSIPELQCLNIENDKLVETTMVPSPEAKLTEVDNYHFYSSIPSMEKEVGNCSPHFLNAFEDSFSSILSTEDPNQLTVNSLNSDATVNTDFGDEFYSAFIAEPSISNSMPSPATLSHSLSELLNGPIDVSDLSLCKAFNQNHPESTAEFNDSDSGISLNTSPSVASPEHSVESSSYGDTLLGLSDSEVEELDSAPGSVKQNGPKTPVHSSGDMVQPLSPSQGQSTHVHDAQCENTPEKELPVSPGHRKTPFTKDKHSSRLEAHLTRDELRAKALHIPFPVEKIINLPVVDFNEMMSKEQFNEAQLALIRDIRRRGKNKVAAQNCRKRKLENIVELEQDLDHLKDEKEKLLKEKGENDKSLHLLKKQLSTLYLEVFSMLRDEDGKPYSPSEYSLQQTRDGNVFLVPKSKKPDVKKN

NC(=O)O
inactive: all assays above

C=CC(=O)OCCCCCC(C)C
inactive: all assays above

CCC(C)(C)c1ccc(O)c(C(C)(C)CC)c1
inactive: all assays above

C[C@]12CCC(=O)C[C@@H]1CC[C@@H]1[C@@H]2CC[C@]2(C)[C@@H](O)CC[C@@H]12
active: [13] 50 µM
inactive: all other assays above

CC(C)(C)c1cc(O)ccc1O
not listed: [4]
inactive: all other assays above

ClC1(Cl)C2(Cl)C3(Cl)C4(Cl)C(Cl)(Cl)C5(Cl)C3(Cl)C1(Cl)C5(Cl)C24Cl (stereo not drawn)
active: [18] 16.8 µM
not listed: [14]
inactive: all other assays above

O=C(O)C(F)(F)C(F)(F)C(F)(F)C(F)(F)C(F)(F)C(F)(F)F
active: [18] 35.6 µM
inactive: all other assays above

CC(C)(OO)c1ccccc1
inactive: all assays above

From PubChem BioAssay (EPA / NIEHS)
